Measured values reported in PubChem BioAssay AID1850 (Southern Research Specialized Biocontainment Screening …, 2009).
Hit rate of the full screen: of about 310,000 compounds, about 1,000 (0.32%) were called active. A selection follows. Entries with a potency or affinity are not part of this list. A number with no mark means an inactive call. The rule behind the calls is not given here.

test: Inhibition of PhoP regulon, Salmonella typhi GFP reporter cells, confirmation, 4 h (AID 1850); details: Salmonella Typhi PhoP-promoter GFP reporter, fluorescence, at 50 µM, hits give high values;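 note: 0% = induced wells with vehicle and 100% = uninduced wells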

Compound	inhibition
CN1CCC(OC(=O)c2ccccc2)CC1	8.65%
CN1CCC(OC(=O)c2cccc(Cl)c2)CC1	4.43%
COc1ccc(C(=O)OC2CCN(C)CC2)cc1	3.95%
CN1CCC(OC(=O)c2ccccc2Cl)CC1	-6.15%
CCOC(=O)c1ncn2c1C(=O)OC2(C)C	6.54%
CCOc1ccccc1OCc1nn2c(-c3ccc(C)cc3)nnc2s1	3%
C#CCOCCOCCOCCNc1nc(N2CCOCC2)nc(N2CCN(C(=O)CCCCCCCCCCNC(=O)[C@H](CO)n3cc(CCCCCN)nn3)CC2)n1	-10.9%
C#CCOCCOCCOCCNc1nc(N2CCOCC2)nc(N2CCN(C(=O)CCCCCCCCCCNC(=O)[C@H]([C@@H](C)CC)n3cc(CCCCN=C(N)N)nn3)CC2)n1	5.04%
C#CCOCCOCCOCCNc1nc(N2CCN(C(=O)CCCCCCCCCCNC(=O)[C@H]([C@@H](C)CC)n3cc(CCCCCN)nn3)CC2)nc(N2CCN(C(=O)CCCCCCCCCCNC(=O)[C@H](CO)n3cc(CCCCCN)nn3)CC2)n1	9.35%
C#CCOCCOCCOCCNc1nc(N2CCN(C(=O)[C@H]([C@@H](C)CC)n3cc(CCCCN)nn3)CC2)nc(N2CCN(C(=O)[C@H]([C@@H](C)CC)n3cc(CCCN=C(N)N)nn3)CC2)n1	-1.05%
O=C(COC(=O)/C=C/c1ccc([N+](=O)[O-])cc1)NCc1ccccc1	-8.81%
CCCCCCC(C)n1cc(C(C)=O)c(=O)n(C)c1=O (stereo not drawn)	-9.33%
CN(C)CCNC(=O)CCCNC(=O)Cn1cnc2sc3c(c2c1=O)CCCC3	12.2%
Cc1ccc(-c2nn(C)c(=O)c3ccccc23)cc1S(=O)(=O)NCCO	-2.47%
CO/N=C(\C(=O)N[C@@H]1C(=O)N2C(C(=O)O)=C(COC(N)=O)CS[C@H]12)c1ccco1	-2.22%
COCC1=C(C(=O)OC(C)OC(=O)OC(C)C)N2C(=O)[C@@H](NC(=O)/C(=N\OC)c3csc(N)n3)[C@H]2SC1 (stereo partly drawn)	15.8%
COc1ccc(OCC(=O)Nc2c3c(nn2-c2ccccc2)CS(=O)(=O)C3)cc1	-4.09%
CCCC/C=C1\CCc2c([nH]c3ccccc23)C1=O	8.47%
CC1=NCCc2c1[nH]c1ccccc21	5.56%
O=C(CCS(=O)(=O)Cc1ccc(Cl)cc1)NCCc1ccccc1	-1.47%
CC1=C(C(=O)OC(C)C)C(c2ccc(C)o2)C(C(=O)OC(C)C)=C(C)N1	6.14%
COc1ccccc1CN1CC(C(=O)NC2CCCCC2)CC1=O (stereo not drawn)	1.61%

Compound	inhibition
CC(C)C/C(O)=C/c1nc2cc(Cl)ccc2oc1=O	-18.3%
O=c1oc2ccc(Cl)cc2nc1/C=C(\O)c1ccco1	-30.4%
Cc1ccc(/C(O)=C/c2nc3cc(C)ccc3oc2=O)cc1	-48.6%
Cc1ccc(/C(O)=C/c2nc3ccccc3oc2=O)cc1	-11.1%
CC(C)(C)/C(O)=C/c1nc2ccccc2oc1=O	-3.78%
Cc1ccc2oc(=O)c(/C=C(\O)C(C)(C)C)nc2c1	-12.4%
COc1ccc(CNC(=O)CN2C(=O)c3ccccc3C2=O)cc1	-5.61%
CC(=O)c1ccccc1OCCn1nc(C(=O)O)c2ccccc2c1=O	1.39%
COc1ccc(S(=O)(=O)N2CCCC2CNC(=O)C(=O)NCCc2ccccc2)cc1 (stereo not drawn)	0.4%
O=C(Nc1cc(C(F)(F)F)ccc1N1CCOCC1)C1=NN(c2ccccc2)C(=O)CC1	0.11%
Cc1ccccc1-c1nnn(CC(=O)N(C)CC(=O)Nc2ccccc2C(F)(F)F)n1	6.76%
COc1c[nH]n(-c2ccccc2)c(=O)c1=O	5.23%
C=CCNC(=O)c1ccc(-c2nc(-c3ccccc3)cs2)cc1	0.25%
CN(C)CCCNC(=O)c1ccc(-c2ccccc2)cc1	12.6%
CC1CCCCC12NC(=O)N(CC(=O)NCc1ccc3c(c1)OCO3)C2=O (stereo not drawn)	5.06%
N#Cc1cc2c(nc1SCC(=O)O)CCCCC2	9.95%
CCCCNC(=O)c1cn(CC)c2cc(N3CCN(C)CC3)c(F)cc2c1=O	-13.3%
CCn1cc(C(=O)NCc2ccccc2)c(=O)c2cc(F)c(N3CCN(C(=O)c4ccco4)CC3)cc21	-5.58%
CCN(CC)CCNC(=O)c1cn(CC)c2cc(N3CCN(C)CC3)c(F)cc2c1=O	-0.07%
CCn1cc(C(=O)NCC(C)C)c(=O)c2cc(F)c(N3CCN(C(=O)c4ccco4)CC3)cc21	1.03%
CCCNC(=O)c1cn(CC)c2cc(N3CCN(C(=O)c4ccco4)CC3)c(F)cc2c1=O	1.38%
CCn1cc(C(=O)NCc2cccc(F)c2)c(=O)c2cc(F)c(N3CCN(C(=O)c4ccco4)CC3)cc21	-0.01%

Compound	inhibition
CCn1cc(C(=O)NCCC(C)C)c(=O)c2cc(F)c(N3CCN(C)CC3)cc21	5.29%
CCN(CC)CCNC(=O)c1cn(CC)c2cc(N3CCN(C(=O)c4ccco4)CC3)c(F)cc2c1=O	5.87%
COc1ccc(C(C)NC(=O)Cc2cccs2)cc1 (stereo not drawn)	1.87%
O=C(Nc1nnc(Cc2ccccc2F)s1)c1ccccc1Cl	-2.4%
O=C(COC(=O)C1CCN(c2ccc(C(F)(F)F)cn2)CC1)NCc1ccc(F)cc1	2.12%
CC(Oc1ccccc1)C(=O)Nc1ccc(S(=O)(=O)Nc2nccs2)cc1 (stereo not drawn)	-2.94%
COC(=O)c1c(C(=O)OC)c(-c2ccc(OC)cc2)n2c1CS(=O)(=O)C2	-2.28%
CCOc1ccccc1N(CC(=O)N1CCOCC1)S(=O)(=O)c1ccccc1	11.6%
CCOc1ncccc1C(=O)Nc1cccc(Cl)c1Cl	-6.65%
COC(=O)c1ccc(C)c(NC(=O)CCc2cc(OC)c(OC)c(OC)c2)c1	8.83%
COc1cc(/C=N/NC(=O)c2ccncc2)cc(OC)c1OC	6.9%
COc1cccc(C(O)c2cnc(C(C)C)n2C)c1 (stereo not drawn)	5.41%
CCCC(=O)Nc1c2c(nn1-c1ccc(F)cc1)CS(=O)(=O)C2	-3.29%
CCn1cc(C(=O)NCCCO)c(=O)c2cc(F)c(N3CCN(C)CC3)cc21	6.73%
CCn1cc(C(=O)NN)c(=O)c2cc(F)c(N3CCOCC3)cc21	-10.2%
CCn1cc(C(=O)NN)c(=O)c2cc(F)c(N3CCN(C)CC3)cc21	3.76%
CCn1cc(C(=O)N[C@H](C)c2ccccc2)c(=O)c2cc(F)c(N3CCN(C)CC3)cc21	2.31%
CCn1cc(C(=O)NCC2CCCO2)c(=O)c2cc(F)c(N3CCN(C)CC3)cc21 (stereo not drawn)	1.91%
CCCCNC(=O)c1cn(CC)c2cc(N3CCN(C(=O)c4ccco4)CC3)c(F)cc2c1=O	-5.26%
CCCCCCNC(=O)c1cn(CC)c2cc(N3CCN(C)CC3)c(F)cc2c1=O	-4.8%
Cc1cccn2c(=O)c(C(=O)NCCCN3CC(C)CC(C)C3)c(O)nc12 (stereo not drawn)	0.48%
COc1cccc2cc(C(=O)OCC(=O)NCc3ccc4c(c3)OCO4)c(=O)oc12	7.88%

Compound	inhibition
CS(=O)(=O)N1CCN(c2ccccc2NC(=S)NC(=O)c2cccs2)CC1	-10.5%
N#CCSc1nccc(/C=C/c2ccccc2)n1	6.91%
O=C(O)C[C@H]1c2cc(F)ccc2S(=O)(=O)N1C1CCCC1	-2.28%
CC(=O)Nc1ccccc1N(C)S(=O)(=O)c1ccc(C)cc1	-1.46%
Cn1c(=O)n(C)c2cc([N+](=O)[O-])c(N3CCN(C(=O)c4ccc(Cl)cc4)CC3)cc21	-4.31%
CCCc1cc(=O)n2[nH]c(C)nc2n1	18.9%
Cc1ccc(O)c(C(=O)CC(=O)c2cccc(F)c2)c1	8.82%
Cc1ccc(C(=O)CC(=O)c2cc(Cl)ccc2O)cc1	-2.62%
Cc1ccc(C(=O)CC(=O)c2cccc(F)c2)c(O)c1	5.16%
Cc1cc(C)c(C(=O)CC(=O)c2ccccc2Cl)c(O)c1	11.6%
Cc1cccc(C(=O)CC(=O)c2cc(Cl)ccc2O)c1	1.32%
O=C(CC(=O)c1ccccc1O)c1ccc(F)cc1	3.76%
CC(CC(=O)NCc1ccco1)S(=O)(=O)c1ccc2c(c1)CCN2C(=O)C1CC1 (stereo not drawn)	-3.2%
O=c1c(C/C=C/c2ccccc2)c(O)ccn1CCc1c[nH]c2ccccc12	4.16%
CCOCCOC(NC(=O)c1ccccc1)(C(F)(F)F)C(F)(F)F	-1.49%
CCOC(=O)CSc1nc(Nc2ccc3c(c2)OCO3)c2ccccc2n1	-1.83%
O=C(COc1ccc(Br)cc1CNCCCN1CCOCC1)Nc1ccccc1	-6.17%
COc1cccc(-c2nc(N)nc(SC)c2C#N)c1	5.06%
CC(C)n1c(CN2CCN(C)CC2)nc2c1c(=O)n(C)c(=O)n2C	2.65%
O=c1[nH]c(C2CCN(S(=O)(=O)c3ccccc3)CC2)nc2c1nnn2Cc1ccc2c(c1)OCCO2	-22.2%
OCC1(Cc2ccc(F)cc2)CCCN(CCc2ccccc2)C1 (stereo not drawn)	0.44%
CCOc1ccccc1NC(=O)c1ccc2c(c1)C(=O)N(CC1CCCO1)C2=O (stereo not drawn)	-5.65%
